Experimental findings from PubChem BioAssay (EPA / NIEHS) are described below.

Results filed as inconclusive are left out. Activity calls are given as the source filed them. The calls were made as follows, unless noted: active = hit-call score of the fitted dose curve at least 0.9, where 1 is the maximum; inactive = score below 0.9.

Assay [1] deals with Myc proto-oncogene protein (Homo sapiens) (UniProt P01106). The assay is described as follows: ATG_Myc_CIS: Attagene CIS-FACTORIAL HepG2 Assay for human Myelocytomatosis (Myc) Proto-Oncogene Transcription Factor (AID 2282990). The note with it: HepG2, Attagene cis-reporter transcription factor activity; actives raise or lower the signal. The procedure, abridged: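 DMSO-normalised, bidirectionally fitted reporter mRNA signal. HepG2 cells transfected with cis reporter constructs, treated 24 h; transcripts detected by RT-PCR, 6-FAM primer extension and CE.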

A short description of assay [2]: ATG_NF_kB_CIS: Attagene CIS-FACTORIAL HepG2 Assay for human Nuclear Factor Kappa B (NF-kB) (AID 2282991). The conditions noted are these: HepG2 Attagene cis-factorial NF-kB reporter mRNA; actives raise or lower the signal. In a few lines:
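Endogenous transcription factor activity in HepG2 was captured via cis-regulated reporter constructs; after 24 h dosing, reporter mRNA was reverse-transcribed, amplified, fluorescently labelled and sized by capillary electrophoresis, with activity fitted bidirectionally relative to DMSO.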

Assay [3] can be described thus: ATG_NRF2_ARE_CIS: Attagene CIS-FACTORIAL HepG2 Assay for human Nuclear Factor Erythroid 2 Related Factor 2 (NFR2) response to Antioxidant Response Elements (ARE) (AID 2282992). The note with it: HepG2 Attagene ARE/NRF2 reporter, transcription factor activity; actives raise or lower the signal. The procedure, abridged: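 Endogenous transcription factor activity read out as reporter transcript levels (RT-PCR plus capillary electrophoresis, fluorescence) in transiently transfected HepG2 cells. Measured at 24 h after dosing; gain or loss of signal fitted versus DMSO.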

Assay [4] is described as follows: ATG_Oct_MLP_CIS: Attagene CIS-FACTORIAL HepG2 Assay for human Octamer-Binding Transcription Factor (Oct) (AID 2282993). The note with it: HepG2 Attagene cis-factorial Oct reporter, mRNA; actives raise or lower the signal. The procedure, abridged:
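HepG2 cells transiently transfected with cis-promoter-driven multiplexed reporter transcription units, dosed for 24 h. Reporter mRNA quantified by RT-PCR, fluorescent labelling, HpaI digestion and capillary electrophoresis; bidirectional fits versus DMSO baseline.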

For assay [5], the target named is Cellular tumor antigen p53 (Homo sapiens) (UniProt P04637). The assay is described as follows: ATG_p53_CIS: Attagene CIS-FACTORIAL HepG2 Assay for human p53 Transcription Factor (AID 2282994). The note with it: HepG2 p53 cis-element reporter, Attagene mRNA; actives raise or lower the signal. The procedure, abridged:
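Endogenous p53 activity read in transiently transfected HepG2 from a cis-element-driven reporter transcript after 24 h exposure. RNA reverse-transcribed, PCR-amplified, fluorescently labelled and sized by capillary electrophoresis; gain or loss fitted against DMSO baseline.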

Assay [6] addresses Retinoic acid receptor alpha (Homo sapiens) (UniProt P10276). The assay is described as follows: ATG_RARa_TRANS: Attagene TRANS-FACTORIAL HepG2 Assay for human Retinoic Acid Receptor alpha (RARa) (AID 2283005; active = hit-call score of the fitted dose curve at least 0.9, where 1 is the maximum). The procedure, abridged: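 HepG2 cells transiently transfected with multiple reporter units expressing chimeric RARα-GAL4 fusion, with GAL4-UAS-driven reporters. After 24 h compound exposure, reporter mRNA induction quantified by RT-PCR and capillary electrophoresis with fluorescent labeling; gain-of-signal fitted relative to DMSO control.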

Assay [7] concerns the target human Retinoic Acid Receptor gamma (RARg), RARG (gene 5916) (UniProt P13631). The assay is described as follows: ATG_RARg_TRANS: Attagene TRANS-FACTORIAL HepG2 Assay for human Retinoic Acid Receptor gamma (RARg) (AID 2283009; active = hit-call score of the fitted dose curve at least 0.9, where 1 is the maximum). In a few lines:
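Gain-of-signal relative to DMSO is reported from fluorescent capillary electrophoresis of RT-PCR reporter products. These came from HepG2 cells expressing transfected RARg-GAL4 chimeras with UAS reporters, harvested 24 h after dosing.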

For assay [8], the target named is human RAR-related Orphan Receptor gamma (RORg), RORC (gene 6097) (UniProt P51449). The assay is described as follows: ATG_RORg_TRANS: Attagene TRANS-FACTORIAL HepG2 Assay for human RAR-related Orphan Receptor gamma (RORg) (AID 2283011; active = hit-call score of the fitted dose curve at least 0.9, where 1 is the maximum). In a few lines:
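First, HepG2 liver cells were transfected with GAL4-UAS-driven reporter constructs and the RORg-Gal4 fusion. Next, they were treated with chemical for 24 h. Finally, reporter mRNA was quantified by RT-PCR and capillary electrophoresis, with upward activity fitted against DMSO.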

In assay [9] the target is Peroxisome proliferator-activated receptor gamma (Homo sapiens) (UniProt P37231). The assay is described as follows: ATG_PPARg_TRANS: Attagene TRANS-FACTORIAL HepG2 Assay for human Peroxisome Proliferator-activated Receptor-gamma (PPARg) (AID 2283007; active = hit-call score of the fitted dose curve at least 0.9, where 1 is the maximum). In a few lines:
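A TRANS-format multiplexed reporter assay measures activity of an exogenous chimeric NR-Gal4 protein in HepG2 cells. After 24 h of chemical exposure, reporter transcripts are amplified, fluorescently labelled and sized by capillary electrophoresis, with gain of signal scored against DMSO.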

For assay [10], the target named is Nuclear receptor subfamily 1 group I member 2 (Homo sapiens) (UniProt O75469). The assay is described as follows: ATG_PXR_TRANS: Attagene TRANS-FACTORIAL HepG2 Assay for human Pregnane X Receptor (PXR) (AID 2283008; active = hit-call score of the fitted dose curve at least 0.9, where 1 is the maximum). In a few lines: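 Transactivation by exogenous PXR–GAL4 fusion measured as reporter transcript induction after 24 h compound treatment of transfected human HepG2 cells. Read-out via RT-PCR and capillary electrophoresis of labelled fragments, fitted upward relative to DMSO.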

Assay [11] deals with human RAR-related Orphan Receptor beta (RORb), RORB (gene 6096) (UniProt Q92753). The assay is described as follows: ATG_RORb_TRANS: Attagene TRANS-FACTORIAL HepG2 Assay for human RAR-related Orphan Receptor beta (RORb) (AID 2283010; active = hit-call score of the fitted dose curve at least 0.9, where 1 is the maximum). In a few lines:
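Multiplexed transcription-factor reporter assay: HepG2 cells transiently carrying NR-Gal4/GAL4-UAS constructs, 24 h treatment, mRNA quantified by RT-PCR plus capillary electrophoresis fluorescence; activity scored as induction over DMSO.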

Assay [12] in a line: BSK_3C_TissueFactor: BioMAP Diversity Plus: 3C Assay for Tissue Factor Biomarker Activity (AID 2282997). The note with it: BioMAP 3C HUVEC, tissue factor biomarker readout; actives raise or lower the signal. In a few lines:
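After a 24 h chemical exposure of primary human umbilical vein endothelial cells, Tissue Factor levels were quantified by ELISA.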

Assay [13] in a line: BSK_3C_uPAR: BioMAP Diversity Plus: 3C Assay for Urokinase-type plasminogen activator receptor (uPAR) Biomarker Activity (AID 2282998). The note with it: BioMAP 3C HUVEC, uPAR biomarker ELISA; actives raise or lower the signal. In a few lines:
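Human umbilical vein endothelial primary cells were exposed to test chemical for 24 h. Cell-surface uPAR was then quantified by ELISA, and responses were fitted bidirectionally against DMSO as negative control and baseline.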

Assay [14] can be described thus: BSK_3C_VCAM1: BioMAP Diversity Plus: 3C Assay for Vascular cell adhesion molecule 1 (VCAM1) Biomarker Activity (AID 2282999). The conditions noted are these: BioMAP 3C HUVEC, VCAM1 ELISA, cytokine-stimulated; actives raise or lower the signal. In a few lines: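 Vascular primary endothelium (human umbilical vein) was exposed to chemicals and assayed 24 h later. VCAM-1 levels came from ELISA, with DMSO serving as baseline for bidirectional fitting.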

Assay [15] is described as follows: BSK_4H_Eotaxin3: BioMAP Diversity Plus: 4H Assay for Eotaxin 3 Biomarker Activity (AID 2283000).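 As to outcome: CCL26 protein level quantified by ELISA in parallel with SRB cytotoxicity check.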 The conditions noted are these: primary human endothelial cells (HUVEC); actives raise or lower the signal. The procedure, abridged: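 Chemicals were added to human umbilical vein endothelium cultures, and Eotaxin-3 was quantified by ELISA at 24 h. Values were derived by bidirectional fitting with DMSO serving as negative control and activity baseline.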

In assay [16] the target is human Peroxisome Proliferator-activated Receptor alpha (PPARa), PPARA (gene 5465) (UniProt Q07869). The assay is described as follows: ATG_PPARa_TRANS: Attagene TRANS-FACTORIAL HepG2 Assay for human Peroxisome Proliferator-activated Receptor alpha (PPARa) (AID 2283001; active = hit-call score of the fitted dose curve at least 0.9, where 1 is the maximum). The procedure, abridged: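 Exposure: 24 h, transiently transfected HepG2 cells. Endpoint: GAL4-UAS reporter mRNA, RT-PCR with capillary electrophoresis fluorescence. Baseline: DMSO; increases fitted.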

Read-out in assay [17]: Intercellular Adhesion Molecule 1 (ICAM1), ICAM1 (gene 3383)
The assay is described as follows: BSK_3C_ICAM1: BioMAP Diversity Plus: 3C Assay for Intercellular Adhesion Molecule 1 (ICAM1) Biomarker Activity (AID 2283003). The conditions noted are these: primary human endothelial cells (HUVEC); actives raise or lower the signal. The procedure, abridged: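 Using DMSO as baseline, bidirectional curve fitting was applied to ICAM-1 ELISA signals from HUVEC in the 3C system, measured 24 h after compound addition.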

Assay [18] is described as follows: BSK_3C_Proliferation: Cell Proliferation Assessment in the BioMAP Diversity Plus: 3C Assay (AID 2283006).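 As to AC50: potency may reflect either rise or fall in cell number versus DMSO.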 The conditions noted are these: primary human endothelial cells (HUVEC). The procedure, abridged:
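Measured here: sulforhodamine B (0.1%) staining of TCA-fixed sub-confluent umbilical vein endothelial cultures 48 h post-dosing, absorbance 560 nm. DMSO served as negative control and baseline; both signal gain and loss were modelled.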

The target of assay [19] is human Peroxisome Proliferator-activated Receptor delta (PPARd), PPARD (gene 5467) (UniProt Q03181). The assay is described as follows: ATG_PPARd_TRANS: Attagene TRANS-FACTORIAL HepG2 Assay for human Peroxisome Proliferator-activated Receptor delta (PPARd) (AID 2283002; active = hit-call score of the fitted dose curve at least 0.9, where 1 is the maximum). The procedure, abridged:
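Measured quantity: GAL4-UAS reporter transcript induction in HepG2 after 24 h chemical dosing, with NR-Gal4 chimeras supplied by transient transfection. Detection by RT-PCR and capillary electrophoresis; upward fit against DMSO.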

The target of assay [20] is human Retinoic Acid Receptor beta (RARb), RARB (gene 5915) (UniProt P10826). The assay is described as follows: ATG_RARb_TRANS: Attagene TRANS-FACTORIAL HepG2 Assay for human Retinoic Acid Receptor beta (AID 2283004; active = hit-call score of the fitted dose curve at least 0.9, where 1 is the maximum). In a few lines: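 Transient transfection of HepG2 with multiple reporter units → chemical dosing, 24 h → total RNA isolation → RT with oligo(dT) → reporter-specific PCR, 6-FAM primer extension, HpaI digest → capillary electrophoresis. Positive direction vs DMSO control.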

Retinoic acid receptor alpha (Homo sapiens), sequence (P10276 whole entry, looked up, the tested form may be a part): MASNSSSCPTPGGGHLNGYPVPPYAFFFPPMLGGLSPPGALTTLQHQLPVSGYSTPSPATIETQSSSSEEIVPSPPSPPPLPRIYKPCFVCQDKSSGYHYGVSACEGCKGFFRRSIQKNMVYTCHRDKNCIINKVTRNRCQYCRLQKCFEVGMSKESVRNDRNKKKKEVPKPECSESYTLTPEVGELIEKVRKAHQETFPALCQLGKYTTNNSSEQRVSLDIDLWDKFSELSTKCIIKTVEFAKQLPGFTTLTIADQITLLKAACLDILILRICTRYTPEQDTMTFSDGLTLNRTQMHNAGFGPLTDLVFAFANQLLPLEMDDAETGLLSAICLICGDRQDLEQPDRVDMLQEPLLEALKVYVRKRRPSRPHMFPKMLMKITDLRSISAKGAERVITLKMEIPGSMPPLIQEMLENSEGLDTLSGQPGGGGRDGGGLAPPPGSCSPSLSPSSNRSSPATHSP
Cellular tumor antigen p53 (Homo sapiens), sequence (P04637 whole entry, looked up): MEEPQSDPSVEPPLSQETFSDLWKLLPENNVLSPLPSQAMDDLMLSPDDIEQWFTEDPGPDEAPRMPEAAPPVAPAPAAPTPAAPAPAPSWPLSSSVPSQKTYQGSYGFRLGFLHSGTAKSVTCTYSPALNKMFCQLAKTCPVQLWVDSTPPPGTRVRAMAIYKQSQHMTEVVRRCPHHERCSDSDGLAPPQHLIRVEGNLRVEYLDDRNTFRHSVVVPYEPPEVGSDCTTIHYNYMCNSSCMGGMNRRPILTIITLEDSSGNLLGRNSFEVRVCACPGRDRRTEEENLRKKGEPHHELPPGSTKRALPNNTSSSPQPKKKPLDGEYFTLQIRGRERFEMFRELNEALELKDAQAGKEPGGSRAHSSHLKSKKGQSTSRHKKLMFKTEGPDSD
Nuclear receptor subfamily 1 group I member 2 (Homo sapiens), sequence (O75469 whole entry, looked up, the tested form may be a part): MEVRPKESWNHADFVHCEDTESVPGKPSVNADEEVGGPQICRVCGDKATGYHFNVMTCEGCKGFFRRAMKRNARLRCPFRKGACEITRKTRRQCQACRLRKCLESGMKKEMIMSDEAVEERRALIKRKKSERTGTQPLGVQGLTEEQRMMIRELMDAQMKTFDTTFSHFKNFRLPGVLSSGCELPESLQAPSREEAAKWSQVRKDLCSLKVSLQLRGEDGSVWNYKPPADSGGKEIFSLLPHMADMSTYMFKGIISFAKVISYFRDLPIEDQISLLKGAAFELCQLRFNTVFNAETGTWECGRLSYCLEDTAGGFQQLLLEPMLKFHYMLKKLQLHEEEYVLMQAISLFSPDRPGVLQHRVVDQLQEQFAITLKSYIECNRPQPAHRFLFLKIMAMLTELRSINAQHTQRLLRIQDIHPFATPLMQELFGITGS
human RAR-related Orphan Receptor beta (RORb), RORB (gene 6096), sequence (Q92753 whole entry, looked up, the tested form may be a part): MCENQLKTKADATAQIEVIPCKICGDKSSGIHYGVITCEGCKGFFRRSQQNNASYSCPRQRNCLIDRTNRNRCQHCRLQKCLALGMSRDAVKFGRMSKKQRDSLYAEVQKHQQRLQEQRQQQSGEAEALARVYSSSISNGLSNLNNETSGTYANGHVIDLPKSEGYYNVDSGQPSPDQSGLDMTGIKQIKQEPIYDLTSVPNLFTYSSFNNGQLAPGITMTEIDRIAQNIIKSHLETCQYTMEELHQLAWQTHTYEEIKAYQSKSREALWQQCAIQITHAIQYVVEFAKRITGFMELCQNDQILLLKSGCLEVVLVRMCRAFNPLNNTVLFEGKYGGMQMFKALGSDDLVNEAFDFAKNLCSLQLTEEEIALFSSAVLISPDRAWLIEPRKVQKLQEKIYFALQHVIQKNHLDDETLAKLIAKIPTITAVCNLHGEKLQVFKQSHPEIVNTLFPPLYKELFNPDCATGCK
Peroxisome proliferator-activated receptor gamma (Homo sapiens), sequence (P37231 whole entry, looked up, the tested form may be a part): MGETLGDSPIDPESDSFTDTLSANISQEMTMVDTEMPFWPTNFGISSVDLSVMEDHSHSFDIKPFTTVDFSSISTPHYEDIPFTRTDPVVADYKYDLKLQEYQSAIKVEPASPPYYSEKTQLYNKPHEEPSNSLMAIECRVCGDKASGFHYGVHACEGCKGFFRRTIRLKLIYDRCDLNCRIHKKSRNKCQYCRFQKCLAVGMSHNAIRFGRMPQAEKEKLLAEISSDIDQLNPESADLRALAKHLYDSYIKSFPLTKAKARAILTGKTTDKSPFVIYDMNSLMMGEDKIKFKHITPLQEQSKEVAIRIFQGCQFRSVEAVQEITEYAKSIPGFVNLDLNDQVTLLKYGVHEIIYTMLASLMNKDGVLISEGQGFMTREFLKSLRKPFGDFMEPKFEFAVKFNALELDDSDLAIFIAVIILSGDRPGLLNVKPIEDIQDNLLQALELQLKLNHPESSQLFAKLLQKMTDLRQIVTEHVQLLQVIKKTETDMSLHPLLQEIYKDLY
human Peroxisome Proliferator-activated Receptor delta (PPARd), PPARD (gene 5467), sequence (Q03181 whole entry, looked up, the tested form may be a part): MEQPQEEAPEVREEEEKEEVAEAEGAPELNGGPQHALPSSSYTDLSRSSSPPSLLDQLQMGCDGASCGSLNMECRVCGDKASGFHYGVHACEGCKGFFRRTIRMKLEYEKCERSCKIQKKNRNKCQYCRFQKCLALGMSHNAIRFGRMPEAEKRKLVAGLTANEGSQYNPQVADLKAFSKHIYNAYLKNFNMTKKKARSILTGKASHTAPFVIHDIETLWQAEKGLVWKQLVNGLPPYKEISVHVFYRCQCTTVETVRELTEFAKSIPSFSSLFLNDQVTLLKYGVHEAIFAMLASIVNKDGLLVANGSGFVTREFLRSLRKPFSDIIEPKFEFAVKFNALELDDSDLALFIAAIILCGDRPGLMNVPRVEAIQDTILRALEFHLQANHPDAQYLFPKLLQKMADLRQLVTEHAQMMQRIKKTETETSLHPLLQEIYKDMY
human RAR-related Orphan Receptor gamma (RORg), RORC (gene 6097), sequence (P51449 whole entry, looked up, the tested form may be a part): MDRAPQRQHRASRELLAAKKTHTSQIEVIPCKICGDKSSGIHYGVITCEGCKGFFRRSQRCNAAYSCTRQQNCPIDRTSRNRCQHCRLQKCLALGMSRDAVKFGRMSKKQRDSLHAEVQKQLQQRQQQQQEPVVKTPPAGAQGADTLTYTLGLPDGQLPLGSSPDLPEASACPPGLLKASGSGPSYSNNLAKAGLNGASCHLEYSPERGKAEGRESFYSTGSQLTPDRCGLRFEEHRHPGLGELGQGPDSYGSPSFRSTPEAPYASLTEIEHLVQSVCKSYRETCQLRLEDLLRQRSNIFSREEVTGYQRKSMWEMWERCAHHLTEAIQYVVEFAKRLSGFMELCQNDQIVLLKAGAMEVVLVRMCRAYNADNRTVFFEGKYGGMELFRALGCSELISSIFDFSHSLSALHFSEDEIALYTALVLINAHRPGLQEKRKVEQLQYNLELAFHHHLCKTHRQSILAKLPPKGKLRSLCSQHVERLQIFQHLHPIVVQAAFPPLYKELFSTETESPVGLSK
human Peroxisome Proliferator-activated Receptor alpha (PPARa), PPARA (gene 5465), sequence (Q07869 whole entry, looked up, the tested form may be a part): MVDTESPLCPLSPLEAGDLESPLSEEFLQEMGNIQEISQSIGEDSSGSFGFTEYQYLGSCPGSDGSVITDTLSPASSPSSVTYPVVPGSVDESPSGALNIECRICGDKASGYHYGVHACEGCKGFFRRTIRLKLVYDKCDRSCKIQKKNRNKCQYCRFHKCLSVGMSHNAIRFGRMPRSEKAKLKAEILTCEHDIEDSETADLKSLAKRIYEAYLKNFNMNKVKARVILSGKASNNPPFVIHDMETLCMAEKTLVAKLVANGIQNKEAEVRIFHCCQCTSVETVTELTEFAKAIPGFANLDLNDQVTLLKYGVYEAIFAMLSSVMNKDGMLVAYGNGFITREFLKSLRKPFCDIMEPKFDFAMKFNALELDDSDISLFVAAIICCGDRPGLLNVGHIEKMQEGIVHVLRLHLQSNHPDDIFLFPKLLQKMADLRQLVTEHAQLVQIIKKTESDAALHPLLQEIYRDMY
Myc proto-oncogene protein (Homo sapiens), sequence (P01106 whole entry, looked up): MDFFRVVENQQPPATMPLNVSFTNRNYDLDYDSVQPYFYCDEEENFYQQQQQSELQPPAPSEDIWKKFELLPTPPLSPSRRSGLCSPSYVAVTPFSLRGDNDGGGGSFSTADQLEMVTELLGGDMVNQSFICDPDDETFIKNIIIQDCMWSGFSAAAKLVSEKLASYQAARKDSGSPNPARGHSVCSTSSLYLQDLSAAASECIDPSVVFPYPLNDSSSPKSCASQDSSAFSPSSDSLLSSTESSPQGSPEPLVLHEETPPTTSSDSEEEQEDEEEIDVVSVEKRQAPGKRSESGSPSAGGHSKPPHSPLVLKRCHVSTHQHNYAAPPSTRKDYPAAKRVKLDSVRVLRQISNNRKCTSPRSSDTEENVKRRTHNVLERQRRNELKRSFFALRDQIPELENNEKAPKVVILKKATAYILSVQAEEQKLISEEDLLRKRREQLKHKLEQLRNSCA
human Retinoic Acid Receptor gamma (RARg), RARG (gene 5916), sequence (P13631 whole entry, looked up, the tested form may be a part): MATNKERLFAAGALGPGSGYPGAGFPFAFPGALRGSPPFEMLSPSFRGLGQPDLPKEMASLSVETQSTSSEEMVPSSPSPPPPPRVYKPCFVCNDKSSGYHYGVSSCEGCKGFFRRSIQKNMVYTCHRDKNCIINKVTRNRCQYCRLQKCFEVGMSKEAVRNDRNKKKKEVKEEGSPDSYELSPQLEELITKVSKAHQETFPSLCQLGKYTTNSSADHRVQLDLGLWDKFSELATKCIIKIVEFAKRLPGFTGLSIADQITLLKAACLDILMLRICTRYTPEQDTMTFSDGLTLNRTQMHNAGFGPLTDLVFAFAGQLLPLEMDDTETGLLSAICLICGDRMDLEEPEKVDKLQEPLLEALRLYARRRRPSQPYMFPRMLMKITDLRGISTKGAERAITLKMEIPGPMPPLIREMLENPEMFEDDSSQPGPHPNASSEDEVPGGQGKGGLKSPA

With `CC(=O)O[C@@H]1C[C@@H]2CC[C@@]1(C)C2(C)C`, the call in [1], in [2], in [3], in assay [4], in assay [5] and in assay [6] was inactive. The compound was called inactive in assay [7] and in assay [8].
Regarding `Brc1ccc(Br)c(Br)c1`, the call in assay [1], in [2], in assay [3], in assay [4], in assay [5] and in assay [6] was inactive. The outcome in assay [9], in [10], in assay [7] and in assay [11] was inactive.
The AC50 is the concentration giving half of the maximal activity seen. Turning to `C=C(C)[C@H]1CC=C(C)C(=O)C1`, the compound was classed as inactive in assay [1], in assay [2], in assay [3], in assay [4], in assay [12] and in [13]. Besides, the outcome in assay [14], in [15], in assay [16], in [17], in [18] and in assay [10] was inactive. The AC50 in assay [9] was 68.7 µM (active).
`COc1ccc(OC)c(N=Nc2c(O)ccc3ccccc23)c1`: the outcome in assay [1], in assay [2], in assay [5], in assay [12], in assay [16] and in assay [19] was inactive. Further, the outcome in assay [17], in assay [20], in assay [9] and in assay [8] was inactive. Also, the concentration at half-maximal activity (AC50) in [3] is 0.493 µM (active); in assay [13], 12.2 µM (active); in assay [14], 20 µM (active); in [15], 9.47 µM (active); in assay [18], 12.6 µM (active); in assay [10], 4.23 µM (active).
Turning to `O=C1OC(=O)c2c(Br)c(Br)c(Br)c(Br)c21`, the compound was classed as inactive in assay [1], in assay [2], in [4], in assay [16], in assay [19] and in assay [9]. For the same compound, the outcome in [10] and in [7] was inactive. The AC50 in [3] is 100 µM (active).
On to `COC(=O)c1cccnc1`, for which the result in assay [1], in assay [2], in assay [3], in [4], in assay [16] and in assay [20] was inactive. Also, the outcome in assay [7], in assay [11] and in [8] was inactive.
For `CCCCC(CC)COC(=O)c1ccc(O)cc1` (stereo not given), the outcome in assay [1], in assay [2], in assay [3], in assay [5], in [16] and in assay [19] was inactive. Also, the result in assay [6], in [11] and in assay [8] was inactive.
`COC(=O)c1ccc([N+](=O)[O-])cc1`: the compound was called inactive in assay [1], in assay [2], in assay [3], in assay [5], in assay [16] and in assay [19].
